In PubChem BioAssay:

Assay: HepG2 liver cancer cell viability effects, profiling panel, resazurin fluorescence, 24 h, PK04 Diversity Set (AID 1172); note: test concentration not given here
Details: higher = more signal

| SMILES | z-score |
| --- | --- |
| CC(C)c1ccc(NN2C(C(O)C(C)c3ccccc3)C=CC3C(=O)N(c4ccccc4)C(=O)C32)cc1 (stereo not given) | -1.72 |
| CC(C)C[C@@H]1NC(=O)[C@@H]2C[C@H](C(=O)NCCCCCCNC(=O)CS)[C@H](c3ccc(O)cc3)N2C1=O | 0.0799 |
| COC(=O)Cn1c(C(=O)N(C)C)cc2c1C[C@H]1CN(C(=O)c3ccccc3)[C@@](Cc3ccccc3)(C(=O)OC)[C@@H]21 | 0.971 |
| COCCOC(=O)N1C(=O)[C@@]2(c3cc(C#CCC(C(=O)OC)C(=O)OC)ccc31)[C@H](c1ccc(O)cc1)N1[C@H](c3ccccc3)[C@H](c3ccccc3)OC(=O)[C@H]1[C@@H]2C(=O)N1CCc2cc(OC)c(OC)cc2C1 | -0.347 |
| Cc1ccc(S[C@]2(C(=O)NCc3ccccc3)CC(=O)N(Cc3ccccc3C(F)(F)F)[C@@H]2c2ccc(CO)cc2I)cc1 | 0.213 |
| O=C1C2C=CC(C(O)C3CCCCC3)N(Nc3ccccc3F)C2C(=O)N1c1ccccc1 (stereo not given) | -1.87 |
| CC[C@H]1C2=C3C(CC[C@H]4C(OCc5ccc(F)cc5C(F)(F)F)OC[C@](C)([C@@H]34)N(C(=O)OC(C)(C)C)C2)C(COC(C)=O)C1COC(C)=O (stereo not given in full) | -0.409 |
| CC1CC/C=C\[C@H]2OC34C=CCN(CCN5CCOCC5)C(=O)[C@H]3N(C(CO)C(C)C)C(=O)[C@@H]4C2C(=O)O1 (stereo not given in full) | -0.137 |
| COC(=O)C[C@H]1O[C@]2(C(=O)N(C)c3ccccc32)[C@@H](C)[C@@H]1[Si](C)(C)c1ccccc1 | 1.45 |
| O=C1O[C@@H](c2ccccc2)[C@@H](c2ccccc2)N2[C@@H](c3ccc(OCCO)cc3)[C@]3(C(=O)Nc4ccc(C#CC5=CCCCC5)cc43)[C@@H](C(=O)Nc3nc4ccccc4s3)[C@H]12 | -0.533 |
